Assay [1] deals with Tumor necrosis factor receptor superfamily member 10B (Homo sapiens) (UniProt O14763). In words: viability loss of caspase-8 NB7 cells with TRAIL – with/without TRAIL, luminescence panel, confirmation (AID 651596). The conditions noted are these: NB7 neuroblastoma + caspase-8, TRAIL sensitization, NB7 Caspase-8, with TRAIL, mean of runs, at 10 µM, stronger effect = higher value.
Assay in assay [2]: as above
Particulars: NB7 neuroblastoma + caspase-8, without TRAIL, NB7 Caspase-8, without TRAIL, mean of runs, at 10 µM.

The values that follow come from PubChem BioAssay.

Sequence of Tumor necrosis factor receptor superfamily member 10B (Homo sapiens) (O14763 whole entry, looked up): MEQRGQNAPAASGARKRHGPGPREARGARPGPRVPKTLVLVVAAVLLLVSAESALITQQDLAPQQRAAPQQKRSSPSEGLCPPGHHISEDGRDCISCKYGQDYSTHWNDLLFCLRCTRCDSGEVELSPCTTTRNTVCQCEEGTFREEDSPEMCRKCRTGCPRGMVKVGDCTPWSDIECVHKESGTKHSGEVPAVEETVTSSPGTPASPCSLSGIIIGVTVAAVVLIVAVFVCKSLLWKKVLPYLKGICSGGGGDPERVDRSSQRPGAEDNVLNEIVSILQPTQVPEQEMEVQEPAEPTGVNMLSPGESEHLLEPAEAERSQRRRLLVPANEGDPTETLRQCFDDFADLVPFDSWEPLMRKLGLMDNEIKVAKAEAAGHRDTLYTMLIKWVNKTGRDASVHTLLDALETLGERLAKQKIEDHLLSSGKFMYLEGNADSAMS

For the compound `Cc1cc(C(=O)Cn2nnc3ccccc3c2=O)c(C)n1Cc1cccs1`, the activity in assay [1] came out at 65.1%; in assay [2] it was 58.3%.

On to `O=C(Nc1ccc(Cl)cc1)Nc1ccccc1C(=O)O`, for which the activity in assay [1] turned out to be 58.3%; in assay [2], 45.1%.

Take `Cc1ccc(Nc2nc(N)nc(CCl)n2)cc1`: the activity in assay [1] was 98.9%; in assay [2], 97.5%.

Take `COc1ccc(/C=C/C(=O)c2ccc([N+](=O)[O-])o2)cc1`: the activity in assay [1] is 35.2%; in assay [2], 80.8%.

As for `Cc1c(C(=O)N2CCc3ccccc32)oc2ccccc12`, the activity in assay [1] was 48.2%; in assay [2], 41%.

Turning to `CCc1n[n+](CC(=O)c2ccccc2)c(N)s1`, the activity in assay [1] is 44.6%; in assay [2], 35.9%.

As to `Cc1nc(N)nc(N)c1CCCc1ccc(Cl)c(Cl)c1`, the activity in assay [1] is 69.6%; in assay [2] it was 74.8%.

As for `COc1ccc(N=C2S/C(=C\c3ccc(Cl)c([N+](=O)[O-])c3)C(=O)N2CCN(C)C)cc1`, the activity in assay [1] amounted to 65%; in assay [2], 90.2%.

As for `O=C(NCC1CC1)c1ccc2c3n(nc2c1)-c1ccccc1CO3`, the activity amounted to 89.8% in assay [1] and 89.5% in assay [2].

On to `Cc1ccc2nc(-c3ccc(NC(=O)COC(=O)c4ccc(Br)o4)cc3)sc2c1`, for which the activity worked out at 62% in assay [1] and 67.4% in assay [2].

Take `CCOc1ccc(/C=C2\CCc3ccccc3C2=O)cc1`: the activity in assay [1] was found to be 83.2%; in assay [2], 79.2%.

For the compound `CCN(CC)c1ccc(/C=N/NC(=O)c2ccccn2)cc1`, the activity in assay [1] was determined as 57.3%; in assay [2], 45.4%.

`COc1ccc2nc(NC(=O)c3ccc([N+](=O)[O-])o3)sc2c1`: the figures for the activity in assay [1] and in assay [2] were 37.6% and 77.8%, respectively.

Turning to `Cc1cc(NC(=O)c2ccc(S(=O)(=O)N3CCCC3)cc2)nc2c1c(=O)oc1ccccc12`, the activity in assay [1] turned out to be 69.5%; in assay [2], 58.2%.

Turning to `CCOC(=O)N1CCN(C(=O)c2ccc(Cn3c(=S)[nH]c4ccc(Br)cc4c3=O)cc2)CC1`, the activity in assay [1] was determined as 73.5%; in assay [2], 58.9%.

For `COC(=O)[C@@H]1Cc2c([nH]c3ccccc23)C(C)(C)N1C(=O)CCl`, the activity is 99% in assay [1] and 98% in assay [2].

For the compound `COc1ccc(C(=O)Nc2ccccc2C(=O)N/N=C/c2ccco2)cc1`, the activity in assay [1] was found to be 87.6%; in assay [2], 59.1%.

`CC(C)c1nnc(NC(=O)c2nc(S(=O)(=O)Cc3ccc(F)cc3)ncc2Cl)s1`: the activity in assay [1] came out at 72.9%; in assay [2], 41.8%.

With `NC(=O)c1ccsc1NC(=O)c1ccc2c(c1)CCCC2`, the activity in assay [1] came to 89.5%; in assay [2] it was 86.7%.

With `Cc1ccc(Nc2nc(N)c3ccccc3n2)cc1Cl`, the activity in assay [1] stood at 75.7%; in assay [2], 73.1%.

Consider `O=C(/C=C/c1ccc(F)cc1)NC(=S)Nc1ccccc1C(=O)NC1CCCCC1`, for which the activity was -1.65% in assay [1] and -0.275% in assay [2].

`Cc1ccc(NC(=O)COc2ccccc2[N+](=O)[O-])nc1`: the activity was found to be 60.5% in assay [1] and 62.8% in assay [2].

Consider `O=C(CCl)Nc1ccccc1Sc1ccccc1`, for which the activity in assay [1] stood at 83.2%; in assay [2] it was 87.8%.

Regarding `O=C(Nc1ccc(NC(=O)C2CC2)cn1)c1ccccc1`, the figures for the activity in assay [1] and in assay [2] were 51.1% and 57%, respectively.

As for `CCOC(=O)C1=C(C)OC(=Cc2ccc(OC)cc2)C1=O`, the results for the activity in assay [1] and in assay [2] were 70.6% and 70%, respectively.

Turning to `O=C(CSc1nnc(NC(=O)c2ccc(F)cc2)s1)NCc1ccco1`, the activity in assay [1] worked out at 64.4%; in assay [2], 62.4%.

Turning to `COc1ccc(NC(=O)c2ccc3c(c2)OCCO3)cc1OC`, the values for the activity in assay [1] and in assay [2] were 51.8% and 51.2%, respectively.

Consider `C(/C=C/c1ccccn1)=C\c1ccccc1`, for which the activity in assay [1] was determined as 7.58%; in assay [2], 14.6%.

As for `Nc1cnnc(N/N=C\c2ccccc2)c1Cl`, the activity stood at 22.9% in assay [1] and 19.8% in assay [2].

Turning to `CCOC(=O)CSc1nc(-c2ccncc2)ccc1C#N`, the activity in assay [1] was 55.8%; in assay [2], 55.1%.

With `CCOc1ccc2nc(-c3ccccc3)[nH]c2c1`, the activity in assay [1] was found to be 81.2%; in assay [2], 76%.

In the case of `CCOc1ccc(C(=O)Nc2cc(C)c3c(=O)oc4ccccc4c3n2)cc1`, the activity came to 61.2% in assay [1] and 62.1% in assay [2].

With `CC(C)(C)c1csc(NC(=O)Nc2ccccc2)n1`, the activity in assay [1] was 41.3%; in assay [2] it was 50%.

For `Brc1ccc(-c2cn3ccccc3n2)cc1`, the activity in assay [1] stood at 50.8%; in assay [2] it was 62.2%.

Regarding `CCOc1cc(NC(=O)CCl)c(OCC)cc1NC(=O)CCl`, the activity amounted to 96.6% in assay [1] and 98.5% in assay [2].

As for `Nc1c(-c2cccs2)cnc2c(-c3ccc(F)cc3)cnn12`, the activity in assay [1] worked out at 57.5%; in assay [2], 48.8%.

On to `CSc1ccc(/C=C/C(=O)c2c(O)cc(C)oc2=O)cc1`, for which the activity in assay [1] was found to be 78.7%; in assay [2] it was 82.2%.

As for `Cc1cc2ncc(-c3ncc(C(F)(F)F)cc3Cl)cn2n1`, the activity in assay [1] came to 45.7%; in assay [2], 41.9%.

As for `CC(=O)Oc1ccccc1/C=C/c1nc2ccccc2c(=O)o1`, the activity in assay [1] is 83.7%; in assay [2], 84.8%.

As for `CCC(=O)Nc1ccc2oc(-c3cccc(C)c3)nc2c1`, the activity in assay [1] is 57.2%; in assay [2] it was 55.7%.

On to `COc1ccc(/C=C/C(=O)NC(=S)Nc2ccccn2)cc1`, for which the activity in assay [1] amounted to 29%; in assay [2] it was 37.3%.

`Clc1ccc(-n2cnc3c(Cl)ncnc32)cc1Cl`: the activity in assay [1] came to 71.7%; in assay [2], 79%.

Take `Clc1ccc(-c2nc(-c3ccccn3)no2)cc1Cl`: the values for the activity in assay [1] and in assay [2] were 77.5% and 74.5%, respectively.

Turning to `OCC1OC(n2cnc3c(=S)nc[nH]c32)CC1O` (stereo not drawn), the activity is 31.4% in assay [1] and 35.7% in assay [2].

As to `O=C(NN=Cc1ccc2c(c1)CCN2)c1cccs1`, the activity in assay [1] stood at 47.9%; in assay [2] it was 57.8%.

For `Cc1cccc(NC(=O)c2ccc3c(c2)OCCO3)c1`, the values for the activity in assay [1] and in assay [2] were 85% and 83.5%, respectively.

For the compound `Cc1ccc(-c2nc(-c3ccccn3)no2)cc1[N+](=O)[O-]`, the activity in assay [1] was found to be 60.7%; in assay [2] it was 55%.

Regarding `c1ccc(CSc2ccc(-c3ccco3)nn2)cc1`, the results for the activity in assay [1] and in assay [2] were 57.6% and 45.9%, respectively.

In the case of `CCOc1ccc2nc(NC(=O)c3ccc(C)o3)sc2c1`, the results for the activity in assay [1] and in assay [2] were 61.1% and 52.9%, respectively.
